# Results published in PMC4336329 (PLoS ONE, 2015).
# In all, about 310,000 compounds went through this assay and about 2,200 (0.71%) showed an effect of 50% or more. Effects have a minus sign here. Many of the other results were omitted from the sample, so strong results are more common in it than they were.
# Molecular target: human ether-à-go-go-related gene (hERG) potassium channel (human, UniProt Q12809)
# Experiment: primary screen, population patch clamp on CHO cells stably expressing hERG; higher = less effect of the substance
# Chain of human ether-à-go-go-related gene (hERG) potassium channel (Q12809 whole entry, looked up): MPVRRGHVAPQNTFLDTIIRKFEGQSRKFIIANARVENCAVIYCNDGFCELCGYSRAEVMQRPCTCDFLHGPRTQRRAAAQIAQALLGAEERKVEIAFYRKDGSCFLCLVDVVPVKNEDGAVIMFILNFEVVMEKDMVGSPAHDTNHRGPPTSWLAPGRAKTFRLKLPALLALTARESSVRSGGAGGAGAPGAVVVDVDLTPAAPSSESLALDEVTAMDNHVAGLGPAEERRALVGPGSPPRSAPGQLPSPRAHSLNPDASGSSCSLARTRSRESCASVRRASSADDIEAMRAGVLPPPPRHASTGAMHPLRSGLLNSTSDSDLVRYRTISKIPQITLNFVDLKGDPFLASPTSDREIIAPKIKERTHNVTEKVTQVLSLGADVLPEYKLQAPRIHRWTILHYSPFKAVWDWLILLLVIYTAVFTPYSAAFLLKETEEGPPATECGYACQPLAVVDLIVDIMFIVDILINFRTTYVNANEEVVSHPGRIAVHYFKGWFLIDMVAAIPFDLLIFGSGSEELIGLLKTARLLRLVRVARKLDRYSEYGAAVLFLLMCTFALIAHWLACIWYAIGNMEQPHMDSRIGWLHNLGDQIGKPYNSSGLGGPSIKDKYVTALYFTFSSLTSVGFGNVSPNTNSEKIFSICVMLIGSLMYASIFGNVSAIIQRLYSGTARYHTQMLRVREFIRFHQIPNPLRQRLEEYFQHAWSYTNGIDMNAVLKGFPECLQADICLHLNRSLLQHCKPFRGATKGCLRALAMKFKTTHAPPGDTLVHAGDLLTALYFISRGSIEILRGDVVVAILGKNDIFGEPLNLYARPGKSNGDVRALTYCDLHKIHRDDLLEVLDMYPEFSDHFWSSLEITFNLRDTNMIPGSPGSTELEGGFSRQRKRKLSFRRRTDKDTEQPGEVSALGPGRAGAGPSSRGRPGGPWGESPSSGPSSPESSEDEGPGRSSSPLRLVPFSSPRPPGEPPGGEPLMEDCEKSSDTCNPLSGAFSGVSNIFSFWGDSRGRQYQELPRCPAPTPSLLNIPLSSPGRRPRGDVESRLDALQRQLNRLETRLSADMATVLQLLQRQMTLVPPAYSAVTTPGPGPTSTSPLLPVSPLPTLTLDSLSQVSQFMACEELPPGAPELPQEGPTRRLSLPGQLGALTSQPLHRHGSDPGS
row,SMILES,"hERG current change (%, negative = inhibition) at 1uM [%]"
1,COc1ccc(CCC(C)NCCc2ccc(Cl)cc2Cl)cc1 (centres unmarked),-50.1
2,COc1ccc2c(c1)C(NC(C)=O)C(=O)N2CCc1ccccc1 (centres unmarked),3.02
3,Cl.O.Oc1ccc2c3c1O[C@H]1c4[nH]c5ccccc5c4C[C@@]4(O)C(C2)N(CC2CC2)CC[C@]314,-16.4
4,Cc1ccc(C(=O)Nc2ccc(OCc3ccccc3)cc2)cc1[N+](=O)[O-],2
5,COc1ccc(NC(=O)CS(=O)(=O)c2ccc(F)cc2)cc1,10.6
6,COc1cccc(N2CCN(S(=O)(=O)c3ccc(-c4coc(C)n4)cc3)CC2)c1,11.7
7,COc1cccc(N2CCN(CC(=O)c3c(C)[nH]c4ccccc34)CC2)c1,-10.9
8,CC(=O)c1cc(F)c(N2CCN(C(=O)COc3ccc(F)cc3)CC2)cc1C,-38.2
9,CCN(c1ccccc1)S(=O)(=O)c1ccc2ccccc2c1,14.6
10,O=C(Nc1ccon1)C1CCN(S(=O)(=O)c2cccs2)CC1,-4.01
11,Cc1ccccc1NC(=O)c1cccc2c1C(=O)N(C1CCCCC1)C2,15
12,Cc1ccc2oc(=O)c3cnn(CC(=O)N4CCCc5ccccc54)c3c2c1,4.39
13,Cn1c(SCC(=O)Nc2ccc(F)cc2)nnc1-c1cccnc1,-2.78
14,COc1ccc(CCNC(=O)CC(c2ccccc2)c2cccc(C)c2O)cc1OC (centres unmarked),6
15,CCn1ccnc1CN1CCC(n2nccc2NC(=O)c2ccccc2OC)CC1,-64.9
16,O=C(CSc1nnc(-c2ccccc2)n1-c1ccccc1)NCc1ccco1,7.59
17,Cc1ccc(CN=C(N)Nc2nc(C)cc(C)n2)cc1.Cl,-19.5
18,Cc1ccc2oc(=O)cc(CN3CCN(Cc4ccccc4)CC3)c2c1,-18.6
19,CCCCCn1c(=NC(C)=O)c(C#N)cc2c(=O)n3ccccc3nc21,0.0455
20,COc1ccc(Cc2nc3ccc(C(=O)NC(C)c4cn(C)nc4C)cc3o2)cc1 (centres unmarked),9.59
21,COc1ccc(OCC(=O)Nc2ccc3c(c2)nc(CCN2CCCCC2)n3C)cc1,-31.3
22,Cl.N=c1n(CCN2CCCC2)c2ccccc2n1CC(O)c1ccc(Cl)c(Cl)c1 (centres unmarked),-33.2

row,SMILES,"hERG current change (%, negative = inhibition) at 1uM [%]"
1,Cc1cccc(N2CCN(Cc3nc(-c4cccc(Cl)c4)oc3C)CC2)n1,-7.13
2,Oc1ccc2ccccc2c1Br,12.1
3,COc1cccc(Cn2c(-c3cccs3)noc2=O)c1,-8.06
4,COc1ccc(/C=N/Nc2ccccc2C(=O)O)cc1Cn1cc([N+](=O)[O-])cn1,6.26
5,COc1ccc(-n2nnnc2SCC(=O)Nc2nnc(C)s2)cc1OC,-7.62
6,CCOc1ccc(CN2CCN(Cc3ccc(C)o3)CC2CCO)cc1 (centres unmarked),-87.8
7,COc1cc(C(=O)Nc2cccc(-c3nc4cc(C)ccc4o3)c2)cc(OC)c1OC,10.6
8,Cc1nc(Nc2ccc3c(c2)OCCO3)c2c(C)c(C)sc2n1,-8.61
9,Cc1cc(Cl)cc(Cl)c1CNc1c([N+](=O)[O-])c(=O)oc2ccccc12,7.59
10,CCOC(=O)C1(CC2CCCCO2)CCN(Cc2cc(F)ccc2-n2cccn2)CC1 (centres unmarked),-14.9
11,Cc1cccc(NC(=S)NCCN(C2CCCCC2)C2CCCC2)c1,-1.59
12,O=C(c1cc(-c2ccncc2)nc2ccccc12)N1CCN(c2ccccn2)CC1,-64
13,Cl.OC(COCc1ccccc1)CN1CCN(Cc2ccc3c(c2)OCO3)CC1 (centres unmarked),-0.707
14,CC1CN(CCCOc2ccc([N+](=O)[O-])cc2)CC(C)O1.O=C(O)C(=O)O (centres unmarked),-59.6
15,Cc1ccc(S(=O)(=O)N2CCC(C(=O)Nc3ncccc3O)CC2)cc1,-13.8
16,O=C(CN1CCN(C(=O)c2ccccc2)CC1)Nc1ncc(Br)cc1Br,-84.9
17,Cc1ccc2c(c1)C1CN(C)CCC1N2C(=O)c1ccccc1NS(=O)(=O)c1ccc(F)cc1 (centres unmarked),11.8
18,Nc1ccc(-n2nnnc2-c2ccco2)cc1,11.1
19,Cc1cccc(-n2c(/C=C/c3ccc([N+](=O)[O-])o3)nc3ccccc3c2=O)c1,2.06
20,COc1ccc(N2CCN(C(=O)C3CCCN(S(=O)(=O)c4ccc(F)cc4)C3)CC2)cc1 (centres unmarked),-7.16
21,O=C(NCC1(O)CCCCC1)C1CCC(=O)N(Cc2ccccc2F)C1 (centres unmarked),15.8
22,CCCN1CCN(CCCNC(=O)c2cc3c(s2)-c2c(C)cccc2OC3)CC1,-67.5
